# Bioassay records as filed in PubChem.
# Compounds with a hit are over-represented: about 12% of the library has one in this group of screens.
# BAZ2B block – blocks human BAZ2B. AID 504333. Potency, µM (titrated, usually from 114 µM), inactives show at the top dose activity change, negative = inhibition, usual class: inhibitors. AlphaScreen BAZ2B-H3K14Ac peptide displacement. hit rate 4.4% among 360,000. Q9UIF8; note: % is set by controls: 0 for no effect and ±100 for the full control effect; nearly all actives have a fitted effect of over 60% in size
#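 BAZ2B (50 nM) with biotin-H3(5-23)K14Ac peptide (50 nM) in PBS pH 7.4, 0.01% Tween-20, preformed 30 min, then compound 30 min at room temperature; top concentration 110uM. AlphaScreen streptavidin donor/nickel chelate acceptor beads (10 ug/mL final), 20 min dark, signal read.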
# Sfp inh – blocks B. subtilis Sfp PPTase activity; Biochemical Sfp PPTase activity, qHTS; Potency, µM, for inactives: largest response in the series, negative = inhibition, actives largely listed as inhibitors; hit rate 3.5% among 310,000;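 note: the enzyme is Sfp with the accession as filed and its product quenches rhodamine fluorescence; 0% = enzyme reaction without inhibitor and -100% = no enzyme wells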
#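 Fluorescence-quenching assay: 15 nM Sfp-PPTase preincubated 15 min at room temperature with compound, then 5 uM rhodamine-CoA and 12.5 uM BHQ-2-labelled YbbR peptide added. Fluorescence (ex 525/em 598 nm) read at start and after 30 min; difference gives rate.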
# PLK1 PBD block – inhibitors of human PLK1 polo-box domain binding | P53350 | Plk1 PBD binding of FITC phosphopeptide, fluorescence polarization | Potency, µM, for inactives: max response, negative = inhibition, most hits filed as inhibitors | hit rate 2.8% among 360,000; note: series mostly up to about 57 µM; % is set by controls: 0 for no effect and ±100 for the full control effect; nearly all actives have a fitted effect of over 65% in size
# G9a block – G9a (human) methyltransferase inhibition; G9a H3K9 monomethylation, AlphaScreen, 2 h; hit rate 8.8% among 350,000; AID 504332; Potency, µM (titrated, usually from 102 µM), without a hit: at the top dose activity, negative = inhibition, usual class: inhibitors; note: % is set by controls: 0 for no effect and ±100 for the full control effect; nearly all actives have a fitted effect of over 75% in size
# Target sequence (Q96KQ7 913-1193 limits assumed): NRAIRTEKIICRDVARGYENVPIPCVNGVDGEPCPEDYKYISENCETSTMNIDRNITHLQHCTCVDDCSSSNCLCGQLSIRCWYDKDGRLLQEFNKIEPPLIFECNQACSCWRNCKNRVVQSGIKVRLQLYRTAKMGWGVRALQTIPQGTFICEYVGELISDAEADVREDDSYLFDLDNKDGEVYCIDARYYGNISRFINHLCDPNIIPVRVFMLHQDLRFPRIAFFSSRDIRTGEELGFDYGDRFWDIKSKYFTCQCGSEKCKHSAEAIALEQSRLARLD
#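 Enzyme 20 nM + cpd, 15 min RT; add b-H3K9 pep 500 nM / SAM 20 uM; 2 h RT; anti-H3K9me1 Ab 0.5 ug/mL + SA donor / anti-rabbit acceptor beads 20 ug/mL each, 10 min; AlphaScreen read.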
# JMJD2A Tudor inh – inhibitors of human JMJD2A Tudor domain. AlphaScreen JMJD2A-Tudor / H3K4me3 peptide binding. Potency, µM (highest dose often 114 µM), for the others: at the top dose activity change, negative = inhibition, most hits filed as inhibitors. hit rate 4.4% among 390,000. AID 504339; note: % is set by controls: 0 for no effect and ±100 for the full control effect; nearly all actives have a fitted effect of over 50% in size
# HP1b binding inh – HP1-beta chromodomain-methylated histone interaction inhibition | P83916 | AlphaScreen HP1-beta / biotin-H3K9me3 peptide binding | Potency, µM (series often up to 114 µM), without a hit: at the highest dose activity change, negative = inhibition, usual class: inhibitors | hit rate 0.56% among 390,000 | AID 540317; note: nearly all actives have a fitted effect of over 70% in size
# Target sequence (P83916 whole entry, looked up): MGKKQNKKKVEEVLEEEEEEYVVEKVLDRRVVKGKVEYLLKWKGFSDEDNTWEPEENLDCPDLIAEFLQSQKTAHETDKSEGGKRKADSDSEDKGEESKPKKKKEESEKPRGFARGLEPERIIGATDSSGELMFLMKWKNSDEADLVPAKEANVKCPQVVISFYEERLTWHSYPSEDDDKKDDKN
#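 AlphaScreen: HP1-beta (50 nM) preformed 30 min with biotin-H3(1-18)K9me3 peptide (50 nM) in PBS pH 7.4, 0.01% Tween-20. Compound added for 30 min at RT, then streptavidin donor/nickel chelate acceptor beads (10 ug/mL) for 30 min.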
# Starred values were filed as active, the others as inactive; ? = inconclusive; / = no result given; [ ] = remark or other dose. Calls come from the whole dose curve; as a rule, active = well fitted curve in the direction sought with a large enough effect; inconclusive = small, poorly fitted or top-dose-only effect, or another doubt; inactive = no such curve, though single readings can be large; an effect the other way counts as inactive or inconclusive. Potency is the fitted concentration of half-maximal effect.
SMILES,BAZ2B block,Sfp inh,PLK1 PBD block,G9a block,JMJD2A Tudor inh,HP1b binding inh
N#CC1=C(c2ccc(-c3ccccc3)cc2)COC1=O,-26%,17%,?,11µM*,-15%[11.4 µM],-22%
O=C1c2ccccc2C(=O)N1CN(C(=O)c1ccccc1)c1ccc(O)cc1,12%,4%,21µM*,5%,-26%,12%
Cc1ccc(CNC(=O)CCS(=O)(=O)c2ccc(Cl)cc2)cc1,1%,16%,-19%,-17%,-12%,33%
COC(=O)C[C@H]1c2ccccc2[C@H]2C(=C[C@@H](C)[C@H]3C(=O)N(O)C(=O)[C@H]32)N1C(=O)OC,/,10%,/,/,/,/
Cc1cccc(C)c1NC(=O)CNC(=O)c1cccnc1,-14%,10%,5%,79µM*,-4%,51%
CN(CCOC(=O)c1ccco1)Cc1ccccc1,-6%,9%,2%,-1%,-15%,28%
Cc1ccc(CN(C)C(=O)C2CCC(=O)N(CC3CCCCC3)C2)o1 (stereo unspecified),-6%,4%,-9%,/,-22%,44%
Oc1[nH]c2ccccc2c1N=Nc1c(F)c(F)c(Cl)c(F)c1F,-7%,18%,-4%,-3%,-1%,52%
COC(=O)c1ccc2c(c1)N(CC(=O)Nc1ccc(C)cc1Cl)C(=O)c1ccccc1S2,0%,/,/,2%[59 µM],-22%,12%[57 µM]
CC(=O)Nc1nc(=S)ss1,1%,16µM*,24µM*,?,-34%,-41%
O=C(N/N=C\C=C\c1ccco1)c1cc(-c2ccc3ccccc3c2)n[nH]1,3%,2%,-24%,32µM*,-34%,6%
CC1CCCCC1NCC(=O)NCc1ccc(F)cc1 (stereo unspecified),50µM*,-15%,-2%,10µM*,1.3µM*,?
CC1Cc2cc(S(=O)(=O)NCCC(=O)NCc3ccc(F)cc3)ccc2N1C(=O)C1CC1 (stereo unspecified),-6%,19%,17%,19%[59 µM],4%,24%
O=C1Cc2cc(CCN3CCN(c4nsc5ccccc45)CC3)c(Cl)cc2N1,?,-15%,/,11µM*,/,/
CC(=O)c1cccc(S(=O)(=O)NCCc2csc3nc(-c4ccc(F)cc4)nn23)c1,-12%,/,/,-30%[59 µM],-22%,-9%
CCCOc1ccc(N2C(=O)C3C(C(C)C)NC4(C(=O)c5ccccc5C4=O)C3C2=O)cc1 (stereo unspecified),-5%,-2%,-3%,?,-18%,16%
CCOC(=O)c1[nH]c2ccccc2c1NC(=S)Nc1cc(C)ccc1C,?,40µM*,?,45µM*,?,-6%
Cc1c(Cl)cccc1-n1c(CCC(=O)O)ccc1-c1cccs1,-33%,/,/,?,-34%,4%
Cc1cc(=S)c2ccccc2[nH]1,?,56µM*,?,2µM*,?,11%
COc1ccc(NC(=O)[C@@H]2[C@@H]3C(=O)N(C4CCCCC4)C(=O)[C@@H]3C3c4ccccc4C=CN32)cc1 (stereo partly specified),/,3%,12%,?,-30%,16%
O=C(CCCSc1nc2ccccc2[nH]1)N1CCN(c2ccccc2)CC1,-37%,-2%,-14%,45µM*,-34%,9%
CCOc1ccc(/C(O)=C2/C(=O)C(=O)N(CC3CCCO3)C2c2cccs2)cc1 (stereo unspecified),-3%,36%,-15%,-10%[59 µM],-29%,0%
c1cncc(-c2nn3c(Cn4nnc5ccccc54)nnc3s2)c1,14%,32µM*,17µM*,13%[2.33 µM],-9%,-22%
CCN(C(=O)Cc1c(C(=O)O)[nH]c2ccccc12)c1cc(OC)ccc1OC,?,-2%,-3%,11%[12.7 µM],?,17%
Cc1ccc(C)c(Nc2nc3nonc3nc2Nc2cccc(C)c2C)c1,?,/,/,-49%[59 µM],?,19%
SMILES,BAZ2B block,Sfp inh,PLK1 PBD block,G9a block,JMJD2A Tudor inh,HP1b binding inh
Cn1cccc1-c1cc(C(=O)O)[nH]n1,?,45µM*,0%,50µM*,-7%,33%
Cn1cc(CN(C(=O)Nc2ccccc2)C2CCCCC2)c2ccccc21,/,/,/,?,?,-9%
COc1ccc(/C=C2\CCCC3C2=NN(C(=O)CSc2n[nH]c(N)n2)C3c2ccc(OC)cc2)cc1 (stereo unspecified),-21%,-4%,-10%,-20%,-14%,8%
S=C(NCc1ccco1)N1CCN(Cc2ccco2)CC1,?,-30%,-4%,7.1µM*,4.5µM*,?
NNC(=S)Nc1cccc(-c2n[nH]c(=S)o2)c1,-28%,79µM*,-21%,3.2µM*,?,0%
Oc1ccc(N2CCN(Cc3ccc(OCCCN4CCCCC4)cc3)CC2)cc1,10µM*,?,8%,10µM*,50µM*,40µM*
Cc1c(Cl)cccc1NC(=O)NN1CCN(C)CC1,0%,11%,-6%,4%,-13%,12%
CCN(CC)CCCn1c(=S)[nH]c2cc(Cl)ccc2c1=O,9%,1%,?,?,-24%,42%
O=C(CCN1CCOCC1)Nc1ccc2c(c1)CCC2,4%,-6%,2%,-2%[12.7 µM],12%,28%
O=[N+]([O-])c1cc(Br)cc(/C=N/n2cnnc2)c1O,?,18%,?,32µM*,-34%,-12%
CC(=O)N1CCN(CCN=CC2=C(O)CC(c3cccs3)CC2=O)CC1 (stereo unspecified),9%,-1%,-1%,50µM*,-1%,40%
N#Cc1c(C(F)(F)F)cc(=O)n2c1[nH]c1ccccc12,-1%,17%,21µM*,-1%,13%,10%
CCOc1ccccc1NC(=O)COc1coc(CN2CCCc3ccccc32)cc1=O,?,/,-3%,50µM*,?,-20%
CCOC(=O)c1cnc2ccc(OC)cc2c1NCc1ccccc1,101%,-8%,0%,191%,49%,115%
CCOc1ccc(/C=N/n2c(-c3ccccc3)n[nH]c2=S)cc1,-29%,-9%,0%,0.5µM*,79µM*,23%
O=C(Cc1ccccc1)NCC(=O)N1CCN(c2ccc(F)cc2)CC1,/,/,1%,/,/,/
COc1ccc(Cn2c(C(=O)O)c(CNCCc3cc(OC)ccc3OC)c3ccc(C)cc32)cc1,50µM*,/,/,-35%[59 µM],?,-2%
C=CCNC(=O)Nc1cc(Cl)ccc1OC,8%,14%,27µM*,1%,-8%,-12%
CC(=O)Nc1ccc(NC(=O)c2cc([N+](=O)[O-])cc([N+](=O)[O-])c2)cc1,?,-8%,-6%,50µM*,-29%,27%
COC(=O)c1c(-c2cccs2)csc1NC(=O)c1ccc(C(C)(C)C)cc1,-11%,/,/,1.8µM*,?,-13%
O=C(CSc1nc(-c2ccccc2)cs1)Nc1ccccc1[N+](=O)[O-],25µM*,3%,-6%,?,?,?
